10 molecules from PubChem BioAssay can be followed below.

Activity calls are given as the source filed them.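 The calls were made as follows, unless noted: active = fluorescence slope after compound addition differing from the mean of all screened samples at 99.7% confidence, in either direction; inactive = the rest.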

Assay [1] is described as follows: inhibitors of TNFa-induced NFkB p65 translocation, primary screen, imaging, HUVEC, MLSMR starter and 10KST1 sets (AID 438;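 active = inhibition above 20% together with a positive visual image hit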;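 also: compound added about 3h40 before a 20 min TNFalpha stimulation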;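 as to inhibition: signal is the nuclear over cytoplasmic p65 intensity ratio per well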). Conditions: HUVEC TNFa-induced p65 nuclear translocation; cell count: measured here: nuclei count (cytotoxicity indicator), at 2.08 µM; inhibition: at 2 µM, stronger effect = higher value, 0% TNFa-plus-vehicle, 100% no-TNFa wells.
Assay [2] in a line: inhibitors of mutant huntingtin aggregation, primary screen, imaging, exon1htt(103Q)mCFP cells, high-content imaging (AID 483;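 active = visual image review flags a hit and inhibition of aggregation exceeds 20%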;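 also: compound exposure lasted 3 days before fixation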;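 as to nuclei count: percent of the per-plate median nuclei count of sample wells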). Conditions: exon1htt(103Q)mCFP cell line, aggregate imaging, at 2 µM; inhibition of aggregation: stronger effect = higher value; nuclei count: measured here: cell count, toxicity.
Assay [3] is described as follows: inhibitors of E-selectin induction by TNFa, primary screen, imaging, HUVEC, immunofluorescence, MLSMR starter and 10KST1 sets (AID 487;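 active = visually confirmed hit in the image check and inhibition above 20%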;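 as to inhibition: signal is fraction of cell area covered by stained E-selectin grains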;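 as to nuclei count: 100% = median nuclei count of all wells on the same plate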). Conditions: HUVEC TNFalpha-induced E-selectin immunofluorescence imaging, at 2 µM; inhibition: stronger effect = higher value; nuclei count: measured here: cell number, toxicity.
Assay [4] addresses Voltage-gated potassium channel subunit beta-2 (Rattus norvegicus) (UniProt P62483). The experiment in a line: KvBeta enzyme negative modulators, primary screen, biochemical, NADPH fluorescence (AID 622;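 active = fluorescence slope higher than the sample average by over 3 SD, cut at about -0.22 in these data, passing the limit was not always enough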;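 also: slope of raw intensity against log time taken from 70 to 1610 s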). Conditions: recombinant KvBeta, 4-cyanobenzaldehyde reduction, at 10 µM, stronger effect = higher value.
The target is the same in assay [5]. The experiment in a line: KvBeta positive modulators, primary screen, biochemical, NADPH fluorescence (AID 623;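 active = NADPH fluorescence slope more negative than the mean of all samples by about 3 SD, 99.7% confidence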;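 also: fluorescence intensity change per second fitted from 20 to 320 s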). Conditions: Recombinant KvBeta, NADPH fluorescence decrease slope, 10 min; at 10 µM; stronger effect = lower value.
For assay [6], the target named is Alpha-2C adrenergic receptor (Homo sapiens) (UniProt P18825). The experiment in a line: modulators of alpha2C/GIRK thallium flux, primary screen, cell-based, HEK293 alpha2C/GIRK1/2 (AID 624).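 Also: slope of fluorescence ratio to pre-addition baseline per second over 15 to 24 s.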 Conditions: thallium flux BTC fluorescence, at 10 µM, actives lie on both sides.
A short description of assay [7]: inhibitors of Sendai virus-induced IRF3 signaling, primary screen, TLR/RLR signaling modifier project, cell-based, Sendai virus stimulus, luciferase, 10K MLSCN set (AID 602276;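 active = inhibition at or above 50% at 10 µM; inactive = inhibition below 50%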;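 also: firefly luciferase from ISG56 promoter only with Renilla not read in this screen; 0% = Sendai virus plus DMSO and 100% = medium plus DMSO without virus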). Conditions: HEK293 RL24 IRF3 luciferase reporter, at 10 µM, stronger effect = higher value.
Assay [8] can be described thus: inhibitors of poly I:C-induced TLR3 signaling, primary screen, cell-based, poly I:C stimulus, luciferase, 10K MLSCN set (AID 602277;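 active = inhibition of the reporter signal at or above 50%; inactive = inhibition below 50%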). Conditions: HEK293-TLR3 RL24 IRF3 luciferase reporter, at 10 µM, stronger effect = higher value.

Sequence of Voltage-gated potassium channel subunit beta-2 (Rattus norvegicus) (P62483 whole entry, looked up): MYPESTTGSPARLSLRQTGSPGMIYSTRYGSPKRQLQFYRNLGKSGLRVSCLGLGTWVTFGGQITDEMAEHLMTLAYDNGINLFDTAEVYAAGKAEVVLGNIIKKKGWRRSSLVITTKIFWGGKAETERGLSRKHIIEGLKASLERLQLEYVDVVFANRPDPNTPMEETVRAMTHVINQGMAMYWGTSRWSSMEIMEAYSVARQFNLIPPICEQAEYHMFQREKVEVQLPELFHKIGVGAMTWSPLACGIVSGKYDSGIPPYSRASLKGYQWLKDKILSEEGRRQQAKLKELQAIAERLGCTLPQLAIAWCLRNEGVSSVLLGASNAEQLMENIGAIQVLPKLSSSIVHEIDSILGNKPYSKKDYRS
Sequence of Alpha-2C adrenergic receptor (Homo sapiens) (P18825 whole entry, looked up): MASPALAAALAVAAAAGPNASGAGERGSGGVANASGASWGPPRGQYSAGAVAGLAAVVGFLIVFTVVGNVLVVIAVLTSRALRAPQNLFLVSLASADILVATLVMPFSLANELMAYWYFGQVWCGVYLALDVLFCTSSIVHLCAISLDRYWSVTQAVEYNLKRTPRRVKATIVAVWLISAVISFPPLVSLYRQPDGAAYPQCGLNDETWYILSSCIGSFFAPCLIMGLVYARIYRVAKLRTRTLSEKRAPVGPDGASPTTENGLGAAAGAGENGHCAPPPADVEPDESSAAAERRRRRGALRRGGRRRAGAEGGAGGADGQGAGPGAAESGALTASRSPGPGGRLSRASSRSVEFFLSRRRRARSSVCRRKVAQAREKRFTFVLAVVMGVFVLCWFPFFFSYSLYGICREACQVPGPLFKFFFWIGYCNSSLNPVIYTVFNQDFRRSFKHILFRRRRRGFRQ

`CN1CCN(C(=O)c2ccc3c(=O)n(CCc4ccccc4)c(=S)[nH]c3c2)CC1`: the cell count in assay [1] came out at 551. Also, the inhibition is -13.1% (inactive) in assay [1], -44.1% (inactive) in assay [3], 4.3% (inactive) in assay [7] and 23.3% (inactive) in assay [8]. Further, the inhibition of aggregation in assay [2] was -0.8% (inactive). The nuclei count came to 77% in assay [2] and 98.9% in assay [3]. Moreover, the fluorescence slope in assay [4] is -0.459 (inactive). Moreover, the NADPH fluorescence slope in assay [5] is 5.7e-06 (inactive). The slope in assay [6] is 0.00697 (inactive).

Turning to `Cc1cc(NC(=O)c2ccccc2)ncc1NC(=O)c1ccco1`, the cell count in assay [1] is 427. Also, the inhibition in assay [1] was 12.5% (inactive); in assay [7], 7.79% (inactive); in assay [8] it was -25.3% (inactive). In addition, the inhibition of aggregation in assay [2] is 11.4% (inactive). Moreover, the nuclei count in assay [2] worked out at 100%; in assay [3] it was 147%. The fluorescence slope in assay [4] is -0.603 (inactive). In assay [5], the NADPH fluorescence slope is 2.5e-05 (inactive). Moreover, in assay [6], the slope is 0.00711 (inactive).

In the case of `O=C(OCc1nnc(-c2ccc(Cl)cc2)o1)c1ccc(=O)n(Cc2ccccc2)n1`, the cell count in assay [1] turned out to be 413. For the same molecule, the inhibition was 1.7% (inactive) in assay [1], -5.01% (inactive) in assay [7] and -8.16% (inactive) in assay [8]. The inhibition of aggregation in assay [2] is 3% (inactive). The nuclei count in assay [2] came out at 99.3%; in assay [3], 160%. For the same molecule, the fluorescence slope in assay [4] is -0.44 (inactive). Further, the NADPH fluorescence slope in assay [5] was -5e-05 (inactive). Further, the slope in assay [6] was 0.00426 (inactive).

Turning to `COc1ccc(Br)cc1C1N2CC3(C)CN1CC(C)(C2)C3=O` (configuration not stated), the cell count in assay [1] turned out to be 435. Also, the values for the inhibition in assay [1], in assay [7] and in assay [8] were 5.6% (inactive), -3.74% (inactive) and 10.3% (inactive), respectively. Further, the inhibition of aggregation in assay [2] was 6.8% (inactive). The nuclei count in assay [2] was 96.9%; in assay [3] it was 148%. In assay [4], the fluorescence slope is -0.389 (inactive). The NADPH fluorescence slope in assay [5] was -0.000152 (inactive). Moreover, in assay [6], the slope was 0.00688 (inactive).

For `O=S(=O)(NC1CCCCC1NS(=O)(=O)c1ccc(F)cc1)c1ccc(F)cc1` (configuration not stated), in assay [1], the cell count worked out at 334. The inhibition in assay [1] is 5.3% (inactive); in assay [3] it was 5.1% (inactive); in assay [7] it was 21.4% (inactive); in assay [8] it was 26.6% (inactive). In addition, the inhibition of aggregation in assay [2] was -1.8% (inactive). Moreover, the nuclei count in assay [2] turned out to be 101%; in assay [3], 112%. For the same molecule, in assay [4], the fluorescence slope is -0.503 (inactive). In addition, the NADPH fluorescence slope in assay [5] was -3.7e-06 (inactive). Further, in assay [6], the slope was 0.00507 (inactive).

In the case of `Cc1cc(C(=O)NCCCN2CCN(C3CCCCC3)CC2)n(-c2ccccc2)n1`, in assay [1], the cell count was found to be 685. Besides, the inhibition in assay [1] is -2.2% (inactive); in assay [3], -70.3% (inactive); in assay [7], -18.1% (inactive); in assay [8], 17.8% (inactive). In assay [2], the inhibition of aggregation was -2.4% (inactive). Besides, the nuclei count in assay [2] was found to be 101%; in assay [3], 114%. Moreover, the fluorescence slope in assay [4] was -0.588 (inactive). In addition, the NADPH fluorescence slope in assay [5] was -2.7e-05 (inactive). Further, the slope in assay [6] is 0.00679 (inactive).

For `O=C(NCC1CCCO1)C1CCCN(S(=O)(=O)c2cccc3nsnc23)C1` (configuration not stated), the cell count in assay [1] came out at 801. The inhibition in assay [1] was -1.6% (inactive); in assay [3], -30.2% (inactive); in assay [7] it was 0.526% (inactive); in assay [8], -1.36% (inactive). Further, the inhibition of aggregation in assay [2] is 30.3% (inactive). For the same molecule, the values for the nuclei count in assay [2] and in assay [3] were 122% and 114%, respectively. In addition, in assay [4], the fluorescence slope is -0.434 (inactive). Besides, in assay [5], the NADPH fluorescence slope is 6e-05 (inactive). The slope in assay [6] was 0.00536 (inactive).

Consider `COc1ccc(N2CCN(c3oc(COc4ccccc4Cl)nc3C#N)CC2)cc1`, for which the cell count in assay [1] turned out to be 451. Further, the inhibition in assay [1] was 14.6% (inactive); in assay [3], -33.4% (inactive); in assay [7], 2.05% (inactive); in assay [8], 15.7% (inactive). In addition, the inhibition of aggregation in assay [2] was 5.4% (inactive). For the same molecule, the results for the nuclei count in assay [2] and in assay [3] were 95.5% and 104%, respectively. For the same molecule, the fluorescence slope in assay [4] is -0.438 (inactive). The NADPH fluorescence slope in assay [5] was -0.000162 (inactive). Besides, the slope in assay [6] was 0.00642 (inactive).

As to `Cc1c(C)[n+](=O)c2c(n1[O-])CCCCC2`, the cell count in assay [1] is 545. Further, the inhibition was -27.9% (inactive) in assay [1], 36.9% (inactive) in assay [3], -0.779% (inactive) in assay [7] and 22.1% (inactive) in assay [8]. Moreover, the inhibition of aggregation in assay [2] is 10.6% (inactive). Besides, the nuclei count in assay [2] came out at 81.3%; in assay [3] it was 63.9%. In assay [4], the fluorescence slope is -0.491 (inactive). Besides, the NADPH fluorescence slope in assay [5] was -4.7e-05 (inactive). Besides, the slope in assay [6] was 0.00652 (inactive).

Regarding `O=S(=O)(NCC1CCCO1)c1ccc2c(c1)OCCO2` (configuration not stated), in assay [1], the cell count is 311. Also, the inhibition in assay [1] was -5.5% (inactive); in assay [3], -67.1% (inactive); in assay [7] it was 6.84% (inactive); in assay [8] it was 7.25% (inactive). For the same molecule, the inhibition of aggregation in assay [2] is -1% (inactive). Also, the values for the nuclei count in assay [2] and in assay [3] were 122% and 120%, respectively. For the same molecule, the fluorescence slope in assay [4] is -0.469 (inactive). Moreover, in assay [5], the NADPH fluorescence slope was -9.9e-06 (inactive). For the same molecule, in assay [6], the slope is 0.00518 (inactive).
